Results from PubChem BioAssay AID1159580 (chemical genetic matrix, 2015).
Several values for one entry are separate records, joined by “and”; a condition that tells them apart may be missing. Equal entries are not always repeated. Hit rate of the full screen: of about 5,500 compounds, about 2,000 (36%) were called active. Roughly 18% stayed inconclusive and do not appear here. Rule as the data show it: active = normalized growth mostly below about 0.91 (no sharp cut-off); inconclusive = no clear call, values can overlap the other calls; inactive = mostly above about 0.92. Some of the results follow.

Test: chemical genetic growth profiling, strain panel (AID 1159580);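 also: tested at 20 µM; growth read once vehicle control cultures reached saturation at 30 °C; 1 = growth at the plate median or of vehicle wells; lower values mean less growth of the strain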
Conditions: S. cerevisiae deletion strains, growth OD
[1] = locus YBR229C, strain ROT2, hits give low values
[2] = locus YDL101C, strain DUN1, hits give low values
[3] = locus YEL061C, strain CIN8, hits give low values
[4] = locus YGR078C, strain PAC10, hits give low values
[5] = locus YGR229C, strain SMI1, hits give low values
[6] = locus YHR030C, strain SLT2, hits give low values
[7] = locus YJR043C, strain POL32, hits give low values
[8] = locus YLR039C, strain RIC1, hits give low values
[9] = locus YLR262C, strain YPT6, hits give low values
[10] = locus YNL153C, strain GIM3, hits give low values
[11] = locus YPL055C, strain LGE1, hits give low values
[12] = locus YPL241C, strain CIN2, hits give low values

Measured: normalized growth

O=C(Nc1ccccc1)c1ccccc1O
active: locus YBR021W, strain FUR4, hits give low values 1.18 [resistant] | locus YKR001C, strain vps1, hits give low values 0.897 | locus YLR113W, strain HOG1, hits give low values 0.791 | locus YOR184W, strain ser1, hits give low values 0.861
inactive: [1] 1.01 | locus YCL029C, strain bik1, hits give low values 0.953 | locus YDL035C, strain GPR1, hits give low values 0.954 | locus YDL074C, strain BRE1, hits give low values 0.904 | [2] 0.956 | locus YDL185W, strain tfp1, hits give low values 0.927 | locus YDL192W, strain arf1, hits give low values 0.941 | locus YDR101C, strain arx1, hits give low values 0.953 | locus YDR162C, strain NBP2, hits give low values 0.963 | locus YDR318W, strain mcm21, hits give low values 0.981 | locus YDR388W, hits give low values 0.988 | locus YDR502C, strain sam2, hits give low values 0.939 | [3] 0.995 | locus YER110C, hits give low values 0.962 | locus YER155C, strain BEM2, hits give low values 0.98 | locus YER167W, strain BCK2, hits give low values 0.982 | locus YGL078C, strain dbp3, hits give low values 0.943 | locus YGL086W, strain mad1, hits give low values 0.966 | locus YGL248W, strain PDE1, hits give low values 0.981 | [4] 0.94 | locus YGR135W, strain pre9, hits give low values 0.944 | [5] 0.909 | locus YGR252W, strain gcn5, hits give low values 0.847 | [6] 0.992 and 0.935 | locus YHR079C, strain IRE1 (second series), hits give low values 0.979 | locus YHR079C, strain IRE1, hits give low values 0.921 | locus YHR094C, strain hxt1, hits give low values 0.989 | locus YHR129C, strain ARP1, hits give low values 0.991 | locus YHR200W, strain rpn10, hits give low values 0.963 | locus YIL066C, strain RNR3, hits give low values 0.986 | locus YIL073C, strain SPO22, hits give low values 0.874 | locus YIL125W, strain kgd1, hits give low values 0.984 | locus YIR030C, strain dcg1, hits give low values 0.976 | locus YJL095W, strain BCK1, hits give low values 0.929 and 0.932 | locus YJL134W, strain LCB3, hits give low values 0.987 | locus YJL168C, strain set2, hits give low values 0.992 | locus YJL187C, strain SWE1 (second series), hits give low values 0.941 | [7] 0.924 | locus YJR066W, strain TOR1, hits give low values 0.901 | locus YKL009W, strain mrt4, hits give low values 0.891 | locus YKL068W, hits give low values 0.964 | locus YKL085W, strain MDH1 (second series), hits give low values 0.98 | locus YKL085W, strain MDH1, hits give low values 0.98 | [8] 0.949 | locus YLR058C, strain SHM2, hits give low values 0.99 | locus YLR102C, strain apc9, hits give low values 0.976 | [9] 0.945 | locus YLR268W, strain sec22, hits give low values 0.916 | locus YLR330W, strain CHS5, hits give low values 0.983 | locus YLR342W, strain FKS1 (second series), hits give low values 0.968 | locus YLR371W, strain rom2, hits give low values 0.964 | locus YLR418C, strain cdc73, hits give low values 0.934 | locus YML016C, strain PPZ1, hits give low values 1 | locus YML032C, strain rad52, hits give low values 0.98 | locus YML124C, strain tub3, hits give low values 0.988 | locus YMR078C, strain ctf18, hits give low values 0.956 | locus YMR223W, strain ubp8, hits give low values 0.941 | locus YMR307W, strain GAS1, hits give low values 0.986 | locus YNL067W, strain RPL9B, hits give low values 0.9 | [10] 0.94 | locus YNL183C, strain NPR1, hits give low values 0.885 | locus YNL233W, strain BNI4, hits give low values 0.945 | locus YNL250W, strain rad50, hits give low values 0.952 | locus YNL271C, strain bni1, hits give low values 0.959 | locus YNL298W, strain CLA4, hits give low values 0.971 | locus YNL307C, strain MCK1, hits give low values 0.974 | locus YNR052C, strain pop2, hits give low values 0.978 | locus YOL012C, strain htz1 1.23 | locus YOL147C, strain pex11, hits give low values 0.987 | locus YOR061W, strain CKA2, hits give low values 0.997 | locus YOR069W, strain VPS5, hits give low values 0.995 | locus YOR136W, strain idh2, hits give low values 0.983 | locus YOR144C, strain elg1, hits give low values 0.994 | locus YOR231W, strain MKK1, hits give low values 0.929 | locus YOR316C, strain cot1, hits give low values 0.989 | [11] 0.921 | [12] 0.994 | locus YPL256C, strain CLN2, hits give low values 0.901 | locus YPR119W, strain clb2, hits give low values 0.98 | locus YPR141C, strain kar3, hits give low values 0.969 | locus YPR163C, strain tif3, hits give low values 0.982 | locus YPR167C, strain met16, hits give low values 0.966 | strain wtn01, hits give low values 0.907

NNC(=O)c1ccccc1O
inactive: [1] 0.986 | [2] 0.975 | locus YDL134C, strain PPH21, hits give low values 0.988 | locus YDR150W, strain NUM1, hits give low values 0.892 | [3] 0.965 | [4] 1.01 | [5] 0.989 | [6] 1.03 | locus YHR087W, strain rtc3, hits give low values 0.99 | [7] 0.96 | locus YJR075W, strain HOC1, hits give low values 1.02 | locus YKL190W, strain CNB1, hits give low values 0.983 | [8] 0.958 | locus YLR058C, strain SHM2 (second series), hits give low values 1 | locus YLR085C, strain ARP6, hits give low values 0.962 | [9] 0.975 | locus YML094W, strain GIM5, hits give low values 0.963 | locus YMR219W, strain ESC1, hits give low values 0.996 | locus YMR263W, strain SAP30, hits give low values 1.01 | [10] 1.01 | locus YNL298W, strain CLA4 (second series), hits give low values 0.976 | locus YNL322C, strain KRE1, hits give low values 1.01 | locus YNR030W, strain Alg12, hits give low values 1.01 | [11] 0.916 | [12] 1.11 | locus YPR135W, strain CTF4, hits give low values 0.956
